This is a sample that favours compounds with a hit; in the whole collection about 2.3% have one here.
CHRM1 agonist = agonists of human M1 muscarinic receptor; P11229; CHO-K1 hM1, Fluo-8 calcium fluorescence, agonist mode; 0% DMSO, 100% acetylcholine EC100; activation, % at 3 µM; actives 0.33% (n = 360,000);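 active = activation above the run's mean compound activation plus 3 SD, cut at about 16% in these data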;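 also: peak over basal fluorescence ratio within a 140 s kinetic read after compound addition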
Target sequence (P11229 whole entry, looked up): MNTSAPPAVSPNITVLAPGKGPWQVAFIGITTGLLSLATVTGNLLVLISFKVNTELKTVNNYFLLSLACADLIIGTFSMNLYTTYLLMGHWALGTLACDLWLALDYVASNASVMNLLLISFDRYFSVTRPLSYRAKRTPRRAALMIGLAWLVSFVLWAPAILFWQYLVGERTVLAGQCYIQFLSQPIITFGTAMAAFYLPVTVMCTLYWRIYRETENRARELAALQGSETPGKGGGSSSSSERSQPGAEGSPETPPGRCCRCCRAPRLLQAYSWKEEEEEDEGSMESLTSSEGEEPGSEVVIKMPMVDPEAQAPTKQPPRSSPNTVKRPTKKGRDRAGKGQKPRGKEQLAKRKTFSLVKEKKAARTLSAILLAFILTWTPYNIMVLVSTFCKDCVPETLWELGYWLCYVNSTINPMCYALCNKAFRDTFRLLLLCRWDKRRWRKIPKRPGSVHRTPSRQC
M1 PAM = human CHRM1 positive allosteric modulation; activation, % at 3 µM; AID 588819; CHO-K1 hM1, Fluo-8 calcium fluorescence, ACh EC20; 0% = ACh EC20, 100% = maximal ACh; actives 0.088% (n = 360,000); P11229; in the data active = activation above about 19%, passing the limit was not always enough
CHO-K1 Ca antag = nonselective inhibitor or artifact in parental CHO-K1 cells | inhibition, % at 3 µM | AID 602250 | actives 0.6% (n = 360,000) | ATP-induced calcium, Fluo-8 fluorescence;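 active = inhibition above a per-plate cutoff, the plate's mean sample inhibition plus 3 SD, cut at about 24% in these data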;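 also: 0% = DMSO plus EC80 ATP and 100% = DMSO alone without ATP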
M1 PAM parental = nonselective activator or artifact in parental CHO-K1 calcium assay | ATP EC20, Fluo-8 calcium fluorescence; 0% at ATP EC20, 100% at ATP max | activation, % at 3 µM | actives 0.02% (n = 360,000) | AID 602247;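 active = activation above the run cutoff, the mean activation of all test compounds plus 3 SD, cut at about 40% in these data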;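 also: peak over basal fluorescence ratio in a 140 s read after ATP addition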
CHO-K1 Ca ag = counter-screen for M1 agonists: effect in parental CHO-K1 cells. activation, % at 3 µM. AID 602248. actives 0.48% (n = 360,000). Fluo-8 calcium fluorescence; scaled to maximal ATP response, vehicle zero; in the data active = activation above about 15%;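 also: untransfected CHO-K1 host cells lacking M1 receptor as counterscreen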
CHRM1 antagonist = blocks human M1 muscarinic receptor; CHO-K1 hM1, Fluo-8 calcium fluorescence, ACh EC80 antagonist; AID 588852; actives 1.3% (n = 360,000); inhibition, % at 3 µM;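 active = percent inhibition above its own plate's cutoff, namely the mean of that plate's compound wells plus 3 SD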;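 also: peak over basal fluorescence ratio during 140 s after agonist addition; 0% = ACh EC80 plus DMSO and 100% = DMSO alone without agonist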
Starred values were filed as active, the others as inactive; · = no result shown.

SMILES | CHRM1 agonist | M1 PAM | CHO-K1 Ca antag | M1 PAM parental | CHO-K1 Ca ag | CHRM1 antagonist
COc1cccc(CNC(=O)CCCNS(=O)(=O)c2cccs2)c1 | -2 | -1 | 42* | -1 | 2 | 2
c1ccc(COc2ccc(OCCCCN3CCCCC3)cc2)cc1 | -3 | -26 | -2 | 2 | 3 | 35*
CCCCC(=O)NC(=S)NNC(=O)c1ccc(Cl)cc1Cl | 25* | -5 | -16 | 3 | 26* | 6
O=C1NC(=S)S/C1=C\C=C\c1ccc([N+](=O)[O-])o1 | 17* | -5 | 44* | 2 | 26* | 55*
CC(=O)c1ccc(N2CCN(C(=O)c3cccs3)CC2)c(F)c1 | -2 | 11 | -7 | 12 | 6 | -18
O=c1[nH]c2ccccc2n1CCCN1CCCCC1 | 21* | -15 | -15 | 15 | 0 | 10
COc1cccc(CN(C)CCCn2cnc(C(=O)Nc3ccc(C)c(C)c3)n2)c1 | -6 | -1 | -13 | 11 | 1 | 0
COc1ccc(N(C)S(=O)(=O)c2cccc(C(=O)NCC(c3ccco3)N3CCCC3)c2)cc1 (configuration not stated) | -6 | -8 | -10 | 12 | 2 | 4
CCCC[C@@H]1Cc2[nH][nH]c(=O)c2[C@H](c2ccc(C(C)C)cc2)O1 | · | · | -11 | 2 | 1 | ·
CO/N=C/CC(=O)Nc1ccc(F)cc1F | -2 | 3 | -25 | 21 | 0 | -30
COc1cccc(CN(C)CC(=O)Nc2cccc(S(=O)(=O)N(C)c3ccccc3)c2)c1OC | -5 | -14 | -17 | -5 | 5 | 12
COc1ccc(CC(=O)OCC(=O)Nc2cccnc2Cl)cc1OC | 6 | 1 | -7 | 9 | 1 | 35*
O=C(CCc1ccccc1)NNC(=S)NC(=O)c1ccccc1 | 10 | -5 | -7 | -6 | 2 | 5
O=C(Nc1cc(S(=O)(=O)N2CCOCC2)ccc1Cl)C1CCC1 | -2 | -8 | 7 | -24 | 0 | 27*
CC(C)CN(C(=O)COc1ccccc1C(=O)NCc1ccccc1)C1CCS(=O)(=O)C1 (configuration not stated) | -2 | -1 | -3 | 5 | 1 | -9
O=C(c1ccc(OC2CCN(CCc3ccccc3)CC2)cc1)N1CCCCC1CCCO (configuration not stated) | -7 | -8 | -8 | 20 | 1 | 30*
Cc1ccc2c(c1)c1c(n2CC(O)CN2CCCCC2C)CCCC1 (configuration not stated) | -7 | -24 | -5 | 16 | 1 | 42*
C/C(=N\NC(=O)c1ccccc1)c1ccc(N2CCOCC2)cc1 | -3 | 5 | -4 | -8 | 0 | -2
CC(C)(C)n1cc(S(=O)(=O)c2ccccc2)[nH]c1=O | -14 | 7 | -13 | 2 | 0 | -9
COCCNc1nc(NCc2cccs2)nc2ccsc12 | 93* | -33 | 64* | -18 | 85* | 91*
O=C(C1CCN(S(=O)(=O)c2cccc3cccnc23)CC1)N1CCn2c1nc1ccccc12 | 43* | -1 | -3 | 10 | 2 | 11
CCOc1ccc(-n2c(-c3ccc(Cl)cc3)c[n+]3c2SCC3)cc1 | -7 | -19 | -16 | 18 | 1 | 50*
Cn1cc(-c2csc(C(O)c3ccc(F)cc3)n2)cn1 (configuration not stated) | 2 | 10 | 6 | 0 | 1 | -15
CCOC(=O)C1=CCN(S(=O)(=O)c2ccc(Br)cc2)C1c1cccc(C)c1 (configuration not stated) | 3 | 13 | 18 | 3 | 0 | -6
COc1cc(C(=O)Nc2nc(C)cc(C)n2)cc(OC)c1OC | -3 | 2 | -5 | 9 | 0 | -7
SMILES | CHRM1 agonist | M1 PAM | CHO-K1 Ca antag | M1 PAM parental | CHO-K1 Ca ag | CHRM1 antagonist
COc1ccc(CCNc2nc(C)nc3c2oc2ccccc23)cc1OC | 5 | -13 | 16 | -1 | 13 | 30
CCc1ccc(C(=O)COC(=O)c2ccc(Cl)nc2)cc1 | -12 | 2 | -15 | 7 | 1 | -7
COc1cccc(OC)c1C(=O)Nn1c(-c2cccs2)nc2ccccc2c1=O | -4 | -4 | -4 | 14 | 4 | -2
CCOC(=O)C1=CCN(S(=O)(=O)c2ccc(C)cc2)C1c1ccc(Cl)cc1 (configuration not stated) | -5 | -8 | 12 | 14 | 1 | -7
CC1CCCN(S(=O)(=O)c2ccc(NC(=O)Cc3ccc(S(=O)(=O)N4CCOCC4)s3)cc2)C1 (configuration not stated) | 0 | 3 | 25* | -32 | 0 | 3
CCOC(=O)C1=CCN(S(C)(=O)=O)C1c1ccc(C)cc1 (configuration not stated) | -3 | 0 | 10 | 11 | 1 | 7
O=C(O)c1ccccc1/C=N/NC(=O)C1CCCCC1 | -1 | 8 | 9 | -22 | 0 | -27
CC1CC(C)CN(CCCCOc2ccc([N+](=O)[O-])cc2)C1 (configuration not stated) | -8 | -24 | -10 | 21 | 1 | 24*
CCC(O)c1cc2c(cc1NC(=O)c1ccc(C)cc1)OCCO2 (configuration not stated) | -3 | -14 | 17 | -7 | 0 | 26*
CCN1/C(=C/C(=O)c2ccco2)Sc2ccccc21 | -3 | 9 | 1 | 10 | 0 | -11
CCOc1cccc(-c2csc(C3COc4ccccc4O3)n2)c1 (configuration not stated) | -3 | 3 | -2 | -7 | 0 | -5
COc1ccc(CCN2CC(O)=C(c3nc(C)cs3)C2=N)cc1OC | -4 | 2 | 15 | -5 | 0 | 3
CC(C)N(CC#CC(O)(c1ccccc1)c1ccccc1)C(C)C | -9 | -26 | -8 | 7 | 0 | 100*
CC(=O)c1c(O)cc2c3c1OC(C)(C)C1CCC(C)(CC31)O2 (configuration not stated) | -7 | -17 | -11 | 13 | 1 | 12
CC(C)CCNC(=O)Cn1c(=O)oc2cc(S(=O)(=O)N3CCc4ccccc43)ccc21 | -12 | -23 | 19 | -11 | 0 | 31*
COc1ccccc1NC(=O)C(=O)NCc1ccncc1 | -2 | 10 | 25* | -14 | 0 | 2
CCOC(=O)c1[nH]c(CN2CCN(c3ccc(OC)cc3)CC2)c(C(=O)OCC)c1C | 16* | -1 | -17 | 5 | 10 | 3
CCc1ccc(CN2CCC(Oc3ccc(C(=O)N4CCCC4)cc3)CC2)cc1 | -6 | -24 | 5 | -20 | 1 | 82*

Source: PubChem BioAssay
